Measurements as given in PubChem BioAssay.
The source made the active and inactive calls.

Assays:
[1] = E. coli DRC41 culture turbidity changes, primary screen, E. coli filamentation inducer project, strain DRC41, OD650, 48 h (AID 1152);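 also: E. coli MC1000 strain DRC41 lacking acrAB efflux pump and sulA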; details: E. coli DRC41 (acrAB sulA), higher = more signal, called active from +8 up or from −8 down
[2] = small-molecule binders of probe aLefty1, primary screen, biochemical, small-molecule microarray, 635/667 nm fluorescence (AID 1153); details: higher = more signal;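 also: score merges spot fluorescence with signal-to-noise ratio from the scanned slide images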
[3] = PSAC antagonists in infected red cells, primary screen, cell-based, P. falciparum Indochina, OD700, 1 h (AID 1154); details: P. falciparum Indochina infected RBC osmotic lysis, higher = more signal, called active from +8 up or from −8 down
[4] = PSAC antagonists in infected red cells, primary screen, cell-based, P. falciparum Indochina, OD700, 2 h (AID 1155);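 also: lysis reports solute entry through the parasite surface anion channel PSAC; channel blockers reduce lysis of infected cells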; details: P. falciparum Indochina infected erythrocytes, osmotic lysis OD700; higher = more signal, called active from +8 up or from −8 down
[5] = osmotic lysis modulators in infected erythrocytes, primary screen, PSAC antagonist project, cell-based, P. falciparum Indochina, OD700, 3 h (AID 1156); details: higher = more signal, called active from +8 up or from −8 down
[6] = PSAC antagonists in infected red cells, primary screen, cell-based, P. falciparum Indochina, OD700, 18 h (AID 1157); details: P. falciparum Indochina infected erythrocytes, osmotic lysis OD700, 18 h; higher = more signal, called active from +8 up or from −8 down
[7] = modulators of S6 phosphorylation in cells, primary screen, cell-based, A549, cytoblot, luminescence, serum-stimulated (AID 1158); details: A549 phospho-S6 cytoblot, 5 h, higher = more signal;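 also: serum-stimulated A549 lung adenocarcinoma cells; signal is phosphorylated S6 detected by cytoblot immunostaining with HRP secondary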
[8] = biological target: NADPH oxidase 2 (Homo sapiens) (UniProt P04839); test: NOX2-dependent H2O2 signal modulators, primary screen, NOX inhibitor project, cell-based, HEK293-NOX2, PMA-stimulated, Amplex Red fluorescence (AID 1159); details: 45 min, higher = more signal, called active from +8 up or from −8 down; also: test concentration not given here
[9] = biological target: NADPH oxidase 4 (Homo sapiens) (UniProt Q9NPH5); test: NOX4-dependent H2O2 signal modulators, primary screen, NOX inhibitor project, cell-based, HEK293-NOX4, tetracycline-induced, Amplex Red fluorescence (AID 1160); details: 45 min, higher = more signal, called active from +8 up or from −8 down
[10] = biological target: NADPH oxidase 5 (Homo sapiens) (UniProt Q96PH1); test: NOX5-dependent H2O2 signal modulators, primary screen, NOX inhibitor project, cell-based, HEK293-NOX5, Amplex Red fluorescence (AID 1161); details: HEK293-NOX5, ionomycin, 45 min, higher = more signal
Chain of NADPH oxidase 5 (Homo sapiens) (Q96PH1 whole entry, looked up): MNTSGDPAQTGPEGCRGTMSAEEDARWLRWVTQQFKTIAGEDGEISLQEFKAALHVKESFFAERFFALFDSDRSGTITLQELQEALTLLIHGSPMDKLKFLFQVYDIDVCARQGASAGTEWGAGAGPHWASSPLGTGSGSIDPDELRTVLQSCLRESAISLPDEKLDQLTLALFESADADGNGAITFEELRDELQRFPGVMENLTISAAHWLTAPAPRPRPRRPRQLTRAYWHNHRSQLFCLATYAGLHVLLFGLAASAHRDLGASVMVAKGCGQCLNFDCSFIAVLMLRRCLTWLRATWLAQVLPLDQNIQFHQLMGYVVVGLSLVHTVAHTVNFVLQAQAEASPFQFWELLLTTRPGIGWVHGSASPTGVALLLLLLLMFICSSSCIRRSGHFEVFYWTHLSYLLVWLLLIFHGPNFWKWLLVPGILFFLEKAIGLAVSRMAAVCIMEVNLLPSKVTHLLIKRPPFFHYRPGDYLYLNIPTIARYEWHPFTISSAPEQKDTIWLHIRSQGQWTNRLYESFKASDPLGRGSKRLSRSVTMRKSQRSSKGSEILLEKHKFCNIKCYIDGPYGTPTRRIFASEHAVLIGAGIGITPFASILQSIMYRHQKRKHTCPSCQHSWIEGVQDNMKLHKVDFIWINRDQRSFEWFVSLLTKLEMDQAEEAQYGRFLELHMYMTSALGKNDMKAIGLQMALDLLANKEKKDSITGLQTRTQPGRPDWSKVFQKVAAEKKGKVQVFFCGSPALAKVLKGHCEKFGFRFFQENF

Chain of NADPH oxidase 4 (Homo sapiens) (Q9NPH5 whole entry, looked up): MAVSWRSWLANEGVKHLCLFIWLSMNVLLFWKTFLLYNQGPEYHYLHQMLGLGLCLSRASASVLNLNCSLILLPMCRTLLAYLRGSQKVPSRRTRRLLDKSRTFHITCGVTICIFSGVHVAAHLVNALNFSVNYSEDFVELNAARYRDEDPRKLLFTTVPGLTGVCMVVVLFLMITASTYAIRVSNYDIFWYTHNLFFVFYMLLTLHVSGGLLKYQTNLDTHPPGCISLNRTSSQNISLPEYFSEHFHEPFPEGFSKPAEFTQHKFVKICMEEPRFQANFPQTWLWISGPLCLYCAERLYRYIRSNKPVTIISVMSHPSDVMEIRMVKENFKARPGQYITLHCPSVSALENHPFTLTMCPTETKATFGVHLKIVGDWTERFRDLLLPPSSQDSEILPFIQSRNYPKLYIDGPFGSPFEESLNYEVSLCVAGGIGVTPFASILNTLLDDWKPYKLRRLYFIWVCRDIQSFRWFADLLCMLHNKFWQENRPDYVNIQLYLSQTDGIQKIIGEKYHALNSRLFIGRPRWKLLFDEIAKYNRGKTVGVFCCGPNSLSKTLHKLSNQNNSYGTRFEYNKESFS
Chain of NADPH oxidase 2 (Homo sapiens) (P04839 whole entry, looked up): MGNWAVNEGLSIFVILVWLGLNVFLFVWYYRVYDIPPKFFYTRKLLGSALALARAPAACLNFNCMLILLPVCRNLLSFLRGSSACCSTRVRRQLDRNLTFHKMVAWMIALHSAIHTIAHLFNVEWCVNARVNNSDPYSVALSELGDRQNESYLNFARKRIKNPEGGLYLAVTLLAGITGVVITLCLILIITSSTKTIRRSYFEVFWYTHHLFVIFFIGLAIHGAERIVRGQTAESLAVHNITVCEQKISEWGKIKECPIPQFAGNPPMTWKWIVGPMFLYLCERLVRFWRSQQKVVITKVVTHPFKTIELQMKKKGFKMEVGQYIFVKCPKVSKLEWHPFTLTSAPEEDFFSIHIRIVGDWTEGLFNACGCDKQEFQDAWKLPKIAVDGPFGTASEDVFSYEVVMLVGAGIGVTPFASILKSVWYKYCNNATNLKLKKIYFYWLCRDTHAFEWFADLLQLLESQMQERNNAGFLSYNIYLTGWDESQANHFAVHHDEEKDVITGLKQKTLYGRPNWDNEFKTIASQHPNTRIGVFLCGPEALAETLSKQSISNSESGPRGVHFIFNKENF

SMILES | z-score [1] | composite z-score [2] | z-score [3] | z-score [4] | z-score [5] | z-score [6] | z-score [7] | z-score [8] | z-score [9] | z-score [10]
O=C1C=C[C@@H](O)[C@@H]2[C@@H]3C(=O)N(c4ccc(F)cc4F)C(=O)[C@@H]3CC[C@@H]12 | 0.262 (inactive) | -0.0559 | 0.337 (inactive) | -1.44 (inactive) | -0.562 (inactive) | -1.9 (inactive) | 1.44 | -0.632 (inactive) | 0.267 (inactive) | 0.713
CO[C@@H]1COC(=O)[C@@H]2CCCN2C(=O)[C@@H](C)COC(=O)CC=C[C@H]1C | -0.481 (inactive) | 0.0553 | 0.202 (inactive) | -0.116 (inactive) | 0.601 (inactive) | 0.0246 (inactive) | -0.641 | -0.48 (inactive) | 0.393 (inactive) | 0.0919
O=C(C=Cc1ccc2c(c1)OCO2)c1ccc(F)cc1 | -0.394 (inactive) | 0.0685 | 20.7 (active) | 3.22 (inactive) | -0.0309 (inactive) | 0.47 (inactive) | -0.41 | 1.75 (inactive) | -2 (inactive) | -1.56
C[n+]1ccc(-c2ccc(CO)cc2)cc1 | 0.209 (inactive) | -0.0303 | -0.8 (inactive) | -0.376 (inactive) | -1.05 (inactive) | -0.0148 (inactive) | -0.6 | -0.225 (inactive) | -0.0911 (inactive) | -3.04
COc1ccc(O[C@H]2C=C[C@@H](c3ccccc3)O[C@@H]2COC(=O)CCC(C)=NOC(C)CN2CCCc3nc(C)c(C)cc32)cc1 (stereo not given in full) | -0.343 (inactive) | 0.0004 | 8.59 (active) | 0.812 (inactive) | 0.54 (inactive) | 0.563 (inactive) | -0.314 | -2.38 (inactive) | -0.643 (inactive) | -1.35
C[C@@H](c1ccccc1)N1C(=O)[C@H]2[C@H]3[C@H](O)[C@H](O)CC(=NOCc4ccccc4)[C@H]3CC[C@H]2C1=O | 0.331 (inactive) | -0.0518 | 31.6 (active) | 6.36 (inactive) | 0.321 (inactive) | 1.21 (inactive) | -0.182 | -1.53 (inactive) | 0.0357 (inactive) | -3.27
CC(C)CON=C1C[C@@H](O)[C@@H](O)[C@@H]2[C@@H]3C(=O)N(Cc4ccc5c(c4)OCO5)C(=O)[C@@H]3CC[C@H]12 | -0.135 (inactive) | -0.198 | 1.22 (inactive) | 0.32 (inactive) | 0.337 (inactive) | 0.108 (inactive) | -0.27 | -0.378 (inactive) | 1.02 (inactive) | -0.146
CC(=O)OC[C@H]1O[C@H](CC=NO[C@H](C)c2cn([C@H](CO)Cc3ccccc3)nn2)C=C[C@@H]1OC(C)=O | -0.176 (inactive) | -0.007 | 0.639 (inactive) | 0.103 (inactive) | 0.238 (inactive) | 0.391 (inactive) | -0.871 | -0.0815 (inactive) | 0.835 (inactive) | -1.3
CC(C)C[C@H](NC(=O)CCC1CC(OC(=O)NCc2cccc3ccccc23)CC2(CCCC(COC(=O)NCc3ccccc3)O2)O1)C(=O)NCC(c1ccccc1)c1ccccc1 (stereo not given in full) | 0.576 (inactive) | -0.29 | 8.07 (active) | 1.33 (inactive) | -1.22 (inactive) | 0.688 (inactive) | -0.71 | 0.871 (inactive) | 0.194 (inactive) | -0.0969
O=C1C[C@@H](O)[C@@H](O)[C@@H]2[C@@H]3C(=O)N(Cc4ccc5c(c4)OCO5)C(=O)[C@@H]3CC[C@H]12 | -0.116 (inactive) | -0.104 | 1.52 (inactive) | 0.14 (inactive) | -0.582 (inactive) | 0.207 (inactive) | -0.196 | -0.148 (inactive) | 0.314 (inactive) | -0.36
CSCC[C@@H]1NC(=O)CC=C[C@@H](C)COC(=O)[C@@H](C)COC1=O | -0.136 (inactive) | -0.283 | -0.434 (inactive) | 0.28 (inactive) | 0.742 (inactive) | 0.0841 (inactive) | -0.0649 | -1.13 (inactive) | 0.279 (inactive) | 0.238
CCOC(=O)[C@H](CC(C)C)NC(=O)CCC1CC(OC(=O)NCc2cccc3ccccc23)CC2(CCCC(COC(=O)NCCc3ccc(Cl)cc3)O2)O1 (stereo not given in full) | 0.692 (inactive) | -0.14 | 3.31 (inactive) | 0.0962 (inactive) | -0.837 (inactive) | -0.466 (inactive) | 0.367 | 0.274 (inactive) | 0.623 (inactive) | 1.24
COc1cccc([C@H]2Oc3ccc(OC)cc3C(=NO[C@H](C)c3cn([C@H](CO)Cc4ccccc4)nn3)[C@@H]2O)c1 | 0.348 (inactive) | -0.142 | 1.38 (inactive) | 0.0637 (inactive) | 0.151 (inactive) | 0.22 (inactive) | -0.16 | -0.809 (inactive) | 0.364 (inactive) | -0.781
CCOC(=O)[C@H](Cc1ccccc1)NC(=O)CCC1CC(OC(=O)NCCc2ccc(F)cc2)CC2(CCCC(COC(=O)NCCOC)O2)O1 (stereo not given in full) | 0.602 (inactive) | -0.0468 | 19.4 (active) | 4.99 (inactive) | 0.486 (inactive) | 0.737 (inactive) | 0.011 | 0.188 (inactive) | 0.251 (inactive) | 0.0245
COC(=O)[C@@H]1CC[C@H](C)[C@@H](c2ccc(C)cc2)N1C(=O)c1ccc(C=NO[C@H](C)c2cn([C@H](CO)Cc3ccccc3)nn2)cc1 | -0.25 (inactive) | 0.342 | 18.8 (active) | 2.92 (inactive) | 1.91 (inactive) | 1.25 (inactive) | -0.0872 | -0.0504 (inactive) | -0.591 (inactive) | -1.71
COC(=O)[C@H](C)NC(=O)CCC1CC(OC(=O)NCc2ccc3c(c2)OCO3)CC2(CCCC(COC(=O)NCc3cccc(C(F)(F)F)c3)O2)O1 (stereo not given in full) | -0.39 (inactive) | -0.045 | 0.598 (inactive) | -0.529 (inactive) | 0.262 (inactive) | -0.239 (inactive) | 0.0036 | 1.5 (inactive) | 0.971 (inactive) | 1.15
CC(C)=CCCC(C)=CCON=C1C[C@@H](O)[C@@H](O)[C@@H]2[C@@H]3C(=O)N(C(C)(C)C)C(=O)[C@@H]3CC[C@H]12 | 0.367 (inactive) | -0.0603 | -0.22 (inactive) | 0.28 (inactive) | -0.921 (inactive) | -0.138 (inactive) | -0.443 | 0.799 (inactive) | 0.427 (inactive) | 0.0706
Cc1cc2c(c(=O)o1)[C@@H](O)[C@H]1O[C@H]1C2=O | -1.63 (inactive) | -0.0547 | 0.381 (inactive) | 0.716 (inactive) | 0.634 (inactive) | 0.348 (inactive) | 0.0719 | 1.6 (inactive) | -0.899 (inactive) | -1.31
COC(=O)[C@H](C)NC(=O)CCC1CC(OC(=O)NCc2cccc3ccccc23)CC2(CCCC(COC(=O)NCC(c3ccccc3)c3ccccc3)O2)O1 (stereo not given in full) | 0.223 (inactive) | -0.0562 | -0.228 (inactive) | -0.0825 (inactive) | -1.34 (inactive) | -0.242 (inactive) | 0.863 | -0.121 (inactive) | 1.09 (inactive) | 1.47
C=C(C)C(=O)OCC1CN2[C@@H](CC[C@@H](C)[C@@H]2c2ccc(Br)cc2)C(=O)O1 (stereo not given in full) | -0.949 (inactive) | 0.183 | 3.23 (inactive) | 0.672 (inactive) | 0.189 (inactive) | 0.491 (inactive) | -0.48 | -0.0685 (inactive) | -0.149 (inactive) | -0.475
CO[C@H]1COC(=O)CCC[C@@H](C)[C@H](OC)COC(=O)[C@@H](C)NC(=O)CC=C[C@@H]1C | 0.312 (inactive) | -0.0969 | -0.806 (inactive) | -0.912 (inactive) | 0.565 (inactive) | -1.59 (inactive) | 1.05 | -1.18 (inactive) | -2.55 (inactive) | -1.3
O=C1[C@H]2[C@H]3[C@H](O)[C@H](O)CC(=NOCc4ccccc4)[C@@H]3CC[C@H]2C(=O)N1Cc1ccc2c(c1)OCO2 | 0.0628 (inactive) | 0.217 | 6.28 (inactive) | 1.02 (inactive) | 1.06 (inactive) | 0.354 (inactive) | 0.0008 | 1.09 (inactive) | 0.665 (inactive) | -1.01
O=C1CCCC(C2=CCCCC2=O)C1 (stereo not given) | -0.316 (inactive) | -0.0224 | 0.599 (inactive) | -0.349 (inactive) | 0.231 (inactive) | -0.168 (inactive) | 0.142 | -0.7 (inactive) | -0.427 (inactive) | -0.253
C=CC[C@@H]1C=C[C@H](ON=C(C)CCN2CCc3nc(-c4ccccc4)c(-c4ccccc4)cc3C2)[C@@H](CO)O1 | 0.418 (inactive) | 0.0446 | 4.53 (inactive) | 0.809 (inactive) | 0.85 (inactive) | 0.538 (inactive) | -0.0288 | -2.79 (inactive) | -0.835 (inactive) | -2.75
C=CC1=C[C@H](O)[C@@H]2O[C@@H]2C12OCCCO2 | 0.104 (inactive) | -0.275 | -0.179 (inactive) | 0.191 (inactive) | -0.264 (inactive) | -0.121 (inactive) | -0.495 | -1.11 (inactive) | 0.617 (inactive) | 0.629
CO[C@H]1COC(=O)CC=C[C@H](C)[C@@H](OC)COC(=O)[C@@H](C)COC(=O)CC=C[C@@H]1C | -0.513 (inactive) | -0.193 | -0.435 (inactive) | 0.106 (inactive) | 0.033 (inactive) | -0.213 (inactive) | -0.0875 | -1.46 (inactive) | 0.28 (inactive) | 0.18
